Laboratory results as given in ChEMBL document CHEMBL3988442, “University of Dundee, Small-Polar-MMV Screening Library” (2021).
Out of some 85,000 compounds screened, about 440 (0.52%) showed an effect of 50% or more. The sample as a whole holds a higher share of strong results than the screen did.

Assay: In vitro enzyme assay to detect hydrolysis of chlorophenol red-beta-D-[…] directly proportional to the number of Toxoplasma stably expressing beta-galactosidase
Format: functional, organism-based, Toxoplasma gondii
Design: scale not given: in the data most compounds retested in dose-response had high values

| Compound | Percent Effect (50 µM) | Percent Effect (10 µM) |
| --- | --- | --- |
| c1cc(-c2cnccn2)cc(-c2ccn(CCCN3CCCCC3)n2)c1 |  | -3.188% |
| CCn1cc(CN(C)S(=O)(=O)c2cnn(C)c2)cn1 |  | 10.44% |
| O=S(=O)(CCN1CCCC1)c1ccc(Cl)cc1 | 0.9615% |  |
| CC1CCCN(Cc2nc(N)nc(N(C)C)n2)C1 (centres undefined) | 28.57% |  |
| COc1ccc(CNC(=O)CC2CCNC2)c(OC)c1 (centres undefined) | -8.79% |  |
| COCC(=O)NCCc1cc(Cl)c2c(c1)OCCO2 | -0.1362% |  |
| CC(C)NC(=O)CNCc1ccc(Br)o1 | 0.3067% |  |
| CN(Cc1ccccc1)C1(CN)CCC1 | -8.467% |  |
| CCN(CC)C(=O)CN1CCC(N)CC1 | -1.204% |  |
| CCNC(=O)c1cc2ccc(OC)cc2[nH]1 | -0.6946% |  |
| COCCn1cc(CNC(=O)NCC(F)F)cn1 | -9.663% |  |
| Cc1ccc(NC(=O)CN2CCNCC2)c(C)c1 | -5.303% |  |
| CC(CCN)CCO (centres undefined) | 29.53% |  |
| CSCC(CCO)NC(=O)Nc1cccc(F)c1 (centres undefined) | -3.551% |  |
| c1cc(-c2cnccn2)cc(-c2ccn(CCN3CCCCC3)n2)c1 |  | -6.783% |
| CCCc1ccc(C(=O)N[C@@H]2CCOC[C@H]2O)cc1 | 64% |  |
| Nc1ncccc1CN1CCN(C2CCOCC2)CC1 | 4.597% |  |
| Cc1nc(CC(=O)NCc2csc(N3CCCC3)n2)cs1 |  | -6.671% |
| CCn1nc(C)c2nc(C)nc(NCCCn3cccn3)c21 |  | 20.67% |
| CCOCC(O)CN(C)Cc1cccc(C(N)=O)c1 (centres undefined) | -13.39% |  |
| Cc1nc(C2(NCc3c(C)nn(C)c3N3CCOCC3)CCC2)no1 |  | 56.3% |
| C[C@@H]1CNC[C@H]1C(N)=O | -3.858% |  |
| COc1cc2cc(C(=O)NCC(=O)O)n(C)c2c(OC)c1OC |  | 74.68% |
| CCN(Cc1nonc1C)C(=O)Cn1nc(C(F)(F)F)cc1C1CC1 |  | 53.8% |

| Compound | Percent Effect (50 µM) | Percent Effect (10 µM) |
| --- | --- | --- |
| Cc1cc(C(=O)NC(C)c2ccncc2)ncn1 (centres undefined) | 8.375% |  |
| Cc1nc(N2C[C@@H](CN3CCCCC3)[C@@H](CO)C2)c2sccc2n1 |  | -8.225% |
| CCC(N)c1ccccc1OCC(=O)N(C)C (centres undefined) | -2.206% |  |
| N[C@@H]1CCC[C@@H](Oc2ccc(F)cc2Oc2ccccc2)[C@@H]1O |  | 2e-14% |
| CN1CCC(c2n[nH]cc2-c2ccnc(N)c2)C1 (centres undefined) |  | -7.314% |
| O=C1COc2ccc(S(=O)(=O)N3CCOCC3)c3c2N1CCC3 |  | -24.36% |
| Cc1cc(=O)cc(C(=O)NCCC(C)n2ccnc2)o1 (centres undefined) | 85.97% |  |
| CCN(CC(C)(C)O)C(=O)c1nccc2ccccc12 | -2.694% |  |
| NC(=O)[C@@H]1Cc2ccccc2CO1 | 9.404% |  |
| CS(=O)(=O)N[C@H]1CN(c2ccncc2F)C[C@@H]1C1CC1 | 3.462% |  |
| NCc1cccc(-c2ccccn2)n1 | 73.75% |  |
| O=C(CCC1CCCCC1)NCc1c[nH]nn1 | 1.133% |  |
| NCc1nc(-c2ccccn2)cs1 | -2.115% |  |
| O=C(NC1(CCO)CCC1)c1c(O)cc(F)cc1F | -3.362% |  |
| COc1cccc(COCC(=O)N2CCCC(n3cncn3)C2)c1 (centres undefined) |  | 5.194% |
| CCn1nc(C)cc1C(=O)N1CCNC(=O)C1(C)C | 1.148% |  |
| Cn1ncc(C(=O)N2CCN(CCS(C)(=O)=O)CC2)c1Cl |  | 67.81% |
| Cc1ccc(C(=O)N2CCN(C(C)C(N)=O)CC2)s1 (centres undefined) | 98.87% |  |
| Cc1ccc(CN2CCOC(CCO)C2)c(F)c1 (centres undefined) | 1.605% |  |
| CC(=O)N(C)C1CCNCC1 | -2.944% |  |
| CC(Cn1ccnc1)NC(=O)NCc1ccc2c(c1)OCCO2 (centres undefined) |  | -19.42% |
| CCCC(C(=O)OCC)S(N)(=O)=O (centres undefined) | -4.644% |  |
| CN(CC1CCOC1)C(=O)c1cc(F)ccc1F (centres undefined) | 12.99% |  |
| CCn1nc(C)c2nc(C(C)C)nc(NCc3ccccn3)c21 |  | 23.92% |

| Compound | Percent Effect (50 µM) | Percent Effect (10 µM) |
| --- | --- | --- |
| O=C(NCC1CCN(C2CC2)C1)c1ccccc1F (centres undefined) | 13.84% |  |
| O=C(NCCN1CCOCC1)c1cc(-c2ccccc2Cl)[nH]n1 |  | -1.617% |
| CC1CCCN(C(=O)c2cc(O)nc3ccccc23)C1 (centres undefined) | 6.15% |  |
| Cc1nc2c(c(NCc3cnc4c(c3)CCC4)n1)CNC2 |  | -1.27% |
| Cn1nc2c(cc1=O)CN(c1nc3ccccc3s1)CC2 |  | -0.5196% |
| CC(C(=O)N1CCOCC1)N1CCC(CO)CC1 (centres undefined) | -3.94% |  |
| Cc1nn(C)c2c(=O)n(Cc3ccc(Cl)cc3)nnc12 |  | 71.45% |
| CC(C)(C(=O)N1CCC(N)CC1)c1cccc(F)c1 | 80.98% |  |
| COc1ccc(N2Cc3nc(N)ncc3C2=O)cc1 |  | 9.612% |
| Cc1cc(CNCc2c(C)nn(C)c2N2CCOCC2)no1 |  | -17.93% |
| CCN1C[C@H]2CCN(C(=O)NC3CCCC3)CC[C@H]2S1(=O)=O |  | -4.304% |
| CN1CCN(Cc2nccn2C)[C@H]2CS(=O)(=O)C[C@H]21 | 0.771% |  |
| O=C(CSc1nnc(-c2ccccc2F)o1)NC1CC1 | -13.11% |  |
| NCCN1CCc2c(Cl)cccc2C1=O | 17.2% |  |
| Clc1ccccc1-c1cc(CNc2ncnc3c2CCNCC3)no1 |  | 22.17% |
| CC(CN)C(=O)Nc1cn[nH]c1 (centres undefined) | 55.25% |  |
| OCCNc1nccc(-c2c[nH]nc2-c2cccnc2)n1 |  | -8.104% |
| COc1ccccc1CNC(=O)C1=NN(c2ccc(C)cc2)C(=O)CN1 |  | 57.58% |
| COc1ncccc1-c1csc(NCCSC)n1 | 98.47% |  |
| Cc1ncc(CN(C)CCO)c2cc(C(=O)c3ccc(Br)cc3)oc12.Cl |  | 15.47% |
| Cn1cc(N)c(C(F)(F)F)n1 | -8.221% |  |
| CCCc1nc(NCCc2ccccc2)c2c(n1)c(C)nn2CC |  | 68.81% |
| CCn1ccnc1C1CCCN(CCC(N)=O)C1 (centres undefined) | 24% |  |
| CC(CNC(=O)c1cccc(OC(F)F)c1)N(C)C (centres undefined) | -0.9989% |  |

| Compound | Percent Effect (50 µM) | Percent Effect (10 µM) |
| --- | --- | --- |
| CC(O)CN1CCN(C(=O)CN(C)C2CC2)CC1 (centres undefined) | 3.925% |  |
| CCn1nc2c(cc1=O)CN(c1ncnc3ccsc13)CC2 |  | 76.59% |
| Cc1noc(C)c1S(=O)(=O)N(C)Cc1ccoc1 | -13.17% |  |
| CCN(CC)CCNc1nc(C(C)C)nc2c(C)nn(CC)c12 |  | 58.79% |
| CN1CCCCC1CCC(=O)NCCc1ccncc1 (centres undefined) | 15.39% |  |
| COCC1CCN(C(=O)CCC2CCNCC2)CC1 | -0.227% |  |
| CNS(=O)(=O)c1ccc(C(=O)NCC(C)(C)N(C)C)o1 | -2.111% |  |
| CCn1nc(C)c(NC(=O)c2cc(NC(=O)C(C)C)n(C)n2)c1C |  | 1.116% |
| Cc1cc(CN)nc(N(C)C)n1 | 87.02% |  |
| CN(C)c1ccc(NC(=O)N2CCSCC2)cn1 | -21.27% |  |
| COc1c(CNCCCNS(C)(=O)=O)c(C)nn1C | -17.44% |  |
| CC(NC(=O)NCCOc1ccc(Cl)cc1)c1nncn1C (centres undefined) |  | 2.548% |
| CC(C)(C)C(=O)CCN1CCCCC1 | 28.4% |  |
| CCn1c(SCC(=O)O)nnc1C(C)NC(=O)c1ccc(Cl)cc1 (centres undefined) |  | 60.13% |
| N[C@H]1CC[C@@H](n2cc(Br)cn2)CC1 | 5.491% |  |
| CCCc1cc(=O)[nH]c(C(C)(N)CC)n1 (centres undefined) | 0.6774% |  |
| O=S(=O)(c1ccc2c(c1)OCCO2)N1CCc2ccccc2C1 |  | 3.262% |
| CCCOc1ccc(Cl)cc1NC(=O)NCCC(=O)N(C)C |  | 15.25% |
| Cc1ccoc1C(=O)NC1CCN(Cc2ccccc2C#N)CC1 |  | -1.883% |
| OC1(Cc2ccccc2F)CCNCC1 | -5.436% |  |
| Cc1cn(-c2ccc(C#N)cc2)nc1N | -9.418% |  |
| CCCc1nc(Nc2cccc(C(N)=O)c2)c2c(n1)c(C)nn2CC |  | 20.54% |
| CN1CC(NC(=O)CCC(=O)c2cccs2)CCC1=O (centres undefined) | -1.402% |  |
| Cn1nccc1NC(=O)N1CCOCC1C1CC1 (centres undefined) | -2.135% |  |

| Compound | Percent Effect (50 µM) | Percent Effect (10 µM) |
| --- | --- | --- |
| CCn1c(SCC(N)=O)nnc1-c1cccnc1 | -5.033% |  |
| Cc1nn(CCO)c(NC(C)c2nccs2)c1C (centres undefined) | -2.968% |  |
| CC(Cn1cccn1)NC(=O)c1cncc(Br)c1 (centres undefined) | 6.883% |  |
| CSCC(=O)N1CCN(Cc2nccn2C)CC1 | 0.586% |  |
| CC(C)C(NC(=O)Cn1cnnn1)c1cccs1 (centres undefined) | 19.15% |  |
| CCc1n[nH]c(NC(=O)c2cc(C(C)=O)cs2)n1 | -2.258% |  |
| OC(c1ccccc1)C1CCNCC1 (centres undefined) | -7.409% |  |
| Cc1cncc(C(=O)N2CCCC2C(C)(C)O)c1 (centres undefined) | 98.37% |  |
| CCc1cccc(C)c1NC(=O)CN1CCNC(=O)C1 | -0.5853% |  |
| CCOc1ncccc1C(=O)N1CCCN(C)CC1 | 3.231% |  |
| Cc1ccc(F)c(S(=O)(=O)N2C[C@H](C3CC3)[C@@H](N)C2)c1 | 7.08% |  |
| CC(C)n1cccc1C(=O)NCCc1cncn1C | 7.567% |  |
| CC1(C)CN(c2ccnc3ccccc23)CC[S+]1[O-] (centres undefined) | 6.751% |  |
| CCn1c(Nc2ccccc2OC)nc2c(C)nn(C)c2c1=O |  | -60.37% |
| O=C(NC1CCCSC1)N(CCO)C1CC1 (centres undefined) | 98.6% |  |
| CC1c2ccsc2CCN1CCC(=O)NC(N)=O (centres undefined) | -3.706% |  |
| CC(CO)(CO)NC(=O)Nc1cc(Br)ccc1F | 12.92% |  |
| CCOCCCNC(=O)c1cn(CC)nc1C |  | 0.2391% |
| CN(C)[C@H]1CCCCN(C(=O)Cn2cc(Cl)cn2)C1 | 95.45% |  |
| Cc1ccc(F)cc1NC(=O)C(C)Nc1cnn(C)c1 (centres undefined) | 17.75% |  |
| Cc1cc(CN2CCOC(Cn3nc(C)cc3C)C2)on1 (centres undefined) |  | -42.92% |
| CC(CNC(=O)c1cncc(Br)c1)N1CCCC1 (centres undefined) | 12.86% |  |
| CS(=O)(=O)CCn1ccnc1-c1ccc(Cl)s1 | -2.415% |  |
